The record followed here is PubChem BioAssay (NCI).

This is part of a sample that, as a whole, favours compounds with a hit. Of some 83,000 tested, about 20% had one in any assay.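 Plates (96-well) were seeded with cells, treated with compound at one concentration, and incubated for 48 hours before percent growth was determined.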 A number with no mark means an inactive call. Activity calls are given as the source filed them. The calls were made as follows: active = growth percent below 10; inactive = the rest.

Test systems include SR leukemia; RPMI-8226 leukemia; OVCAR-8 ovarian; OVCAR-5 ovarian; OVCAR-4 ovarian; SK-OV-3 ovarian; IGROV1 ovarian; OVCAR-3 ovarian; HS 578T breast; NCI/ADR-RES ovarian; T-47D breast; BT-549 breast; MDA-MB-435 melanoma; SW-620 colon; MCF7 breast; HCT-116 colon; KM12 colon; HCC-2998 colon.
What all share (assay): NCI-60 one-dose screen, 48 h (100 = growth as untreated, 0 = no growth, -100 = all killed)
Common to all, as to conditions: 10 µM unless noted

Consider `COc1cccc(CNc2c3ccccc3nc3ccccc23)c1OC`, for which the growth in the assay on SR leukemia was 17.5%; in the assay on RPMI-8226 leukemia, 17%; in the assay on OVCAR-8 ovarian, 39.2%; in the assay with OVCAR-5 ovarian, 43%; in the assay with OVCAR-4 ovarian, 36.6%; in the assay with SK-OV-3 ovarian it was 66%. Moreover, the growth is 23.2% in the assay with IGROV1 ovarian; 65.1% with OVCAR-3 ovarian; 64.3% in the assay with HS 578T breast; 33.2% with NCI/ADR-RES ovarian; 47.5% in the assay with T-47D breast; 59.7% in the assay with BT-549 breast. In addition, the growth in the assay with MDA-MB-435 melanoma is 46.3%; in the assay on SW-620 colon it was 25.4%; in the assay on MCF7 breast it was 10.1%; in the assay with HCT-116 colon, 11.8%; in the assay with KM12 colon it was 52.4%.

On to `COC(=O)c1c2c(c[n+]([O-])c1C)C(=O)C=C(NCc1ccccc1)C2=O`, for which the growth is -10.3% (active) in the assay with SR leukemia; -22.6% (active) in the assay on RPMI-8226 leukemia; -60.4% (active) in the assay on OVCAR-8 ovarian; -90% (active) in the assay with OVCAR-5 ovarian; -98.8% (active) in the assay on OVCAR-4 ovarian; -87.6% (active) in the assay with SK-OV-3 ovarian. For the same compound, the growth in the assay on IGROV1 ovarian is -66.9% (active); in the assay on OVCAR-3 ovarian, -68.7% (active); in the assay on HS 578T breast, -15.5% (active); with NCI/ADR-RES ovarian, -12.1% (active); with T-47D breast, -47.7% (active); in the assay with BT-549 breast it was -87.3% (active). Also, the growth with MDA-MB-435 melanoma was -86.5% (active); in the assay with SW-620 colon it was -78.9% (active); with MCF7 breast it was -57.3% (active); in the assay on HCT-116 colon, -79.5% (active); in the assay with HCC-2998 colon, -89.5% (active); in the assay with KM12 colon, -83.2% (active).

Consider `CCCCCCCCCCCCCCCCCCOc1ccccc1CC(=O)NCC[N+](C)(C)C`, for which the growth with SR leukemia was 21.3%; in the assay with RPMI-8226 leukemia it was 17.9%; in the assay on OVCAR-8 ovarian, 41.7%; in the assay on OVCAR-5 ovarian, 14.6%; in the assay with OVCAR-4 ovarian, 46.7%; in the assay with SK-OV-3 ovarian it was 84.9%. Moreover, the growth in the assay with IGROV1 ovarian is -49.7% (active); in the assay on OVCAR-3 ovarian, 35%; in the assay with HS 578T breast it was 61.8%; in the assay on NCI/ADR-RES ovarian, 99.3%; in the assay on T-47D breast it was 73.2%; in the assay on BT-549 breast, 57.6%. The growth is 73.1% with MDA-MB-435 melanoma; 45.1% with SW-620 colon; 57.6% in the assay on MCF7 breast; 45.2% in the assay on HCT-116 colon; 29.9% in the assay with HCC-2998 colon; -27% (active) in the assay with KM12 colon.

As to `Cc1cn(C)cn1`, the growth in the assay with SR leukemia was 99.4%; with RPMI-8226 leukemia, 102%; with OVCAR-8 ovarian, 106%; in the assay with OVCAR-5 ovarian it was 102%; in the assay on OVCAR-4 ovarian, 100%; with SK-OV-3 ovarian, 120%. In addition, the growth is 117% in the assay with IGROV1 ovarian; 108% with OVCAR-3 ovarian; 138% with HS 578T breast; 109% in the assay on NCI/ADR-RES ovarian; 104% in the assay with T-47D breast; 101% in the assay on BT-549 breast. For the same compound, the growth with MDA-MB-435 melanoma was 98.4%; in the assay on SW-620 colon, 108%; in the assay with MCF7 breast, 94.9%; in the assay on HCT-116 colon, 105%; with KM12 colon, 105%.

For `COc1ccc(NC(=O)c2ccc(Nc3ncnc4c3cnn4-c3cccc(F)c3)cc2)cc1`, the growth was 95.2% in the assay on SR leukemia; 96.6% in the assay with RPMI-8226 leukemia; 99.2% in the assay on OVCAR-8 ovarian; 100% with OVCAR-5 ovarian; 103% in the assay on OVCAR-4 ovarian; 111% with SK-OV-3 ovarian. In addition, the growth in the assay on IGROV1 ovarian is 109%; with OVCAR-3 ovarian it was 110%; with HS 578T breast, 97.4%; in the assay with NCI/ADR-RES ovarian, 103%; with T-47D breast, 96.1%; in the assay with BT-549 breast, 104%. The growth with MDA-MB-435 melanoma is 102%; in the assay with SW-620 colon, 103%; in the assay on MCF7 breast, 96.5%; with HCT-116 colon it was 103%; with HCC-2998 colon, 107%; in the assay on KM12 colon, 100%.

Regarding `COC(=O)[C@]1(C)CCC[C@]2(C)[C@H]3C[C@@H]4[C@H]5[C@@H]6CC/C(=N\OCC/C(N)=N/O)[C@H]5[C@@]3(CC[C@H]21)CC4(C(C)C)O6`, the growth is 5.07% (active) in the assay with SR leukemia; 39.1% with RPMI-8226 leukemia; 73.2% in the assay with OVCAR-8 ovarian; 93.3% with OVCAR-5 ovarian; 51.6% in the assay with OVCAR-4 ovarian; 89.9% in the assay on SK-OV-3 ovarian. Further, the growth with IGROV1 ovarian is 63.4%; in the assay on OVCAR-3 ovarian, 53.1%; in the assay with HS 578T breast it was 66.3%; with NCI/ADR-RES ovarian, 32.1%; in the assay with T-47D breast, 50%; with BT-549 breast, 74.9%. Moreover, the growth with MDA-MB-435 melanoma is 82.9%; in the assay with SW-620 colon it was 64.3%; with MCF7 breast, 55.9%; with HCT-116 colon it was 52.6%; in the assay with HCC-2998 colon it was 90.4%; in the assay with KM12 colon, 76%.

`NS(=O)(=O)c1ccc(C(=O)NN2C(=O)c3ccccc3C2=O)cc1`: the growth was 105% in the assay with SR leukemia; 109% in the assay with RPMI-8226 leukemia; 107% with OVCAR-8 ovarian; 110% with OVCAR-5 ovarian; 113% in the assay on OVCAR-4 ovarian; 117% in the assay on SK-OV-3 ovarian. The growth in the assay on IGROV1 ovarian was 113%; in the assay with OVCAR-3 ovarian it was 108%; with HS 578T breast, 102%; in the assay on NCI/ADR-RES ovarian, 112%; with T-47D breast, 98.4%; in the assay with BT-549 breast, 109%. For the same compound, the growth was 103% with MDA-MB-435 melanoma; 104% in the assay with SW-620 colon; 96.1% in the assay on MCF7 breast; 110% with HCT-116 colon; 108% with HCC-2998 colon; 102% in the assay with KM12 colon.

With `COc1ccc2cc(-c3nc4ccc(C)cn4c3NCc3ccco3)c(=O)[nH]c2c1`, the growth in the assay with SR leukemia was 31.5%; in the assay with RPMI-8226 leukemia, 62.3%; in the assay with OVCAR-8 ovarian, 78.5%; in the assay with OVCAR-5 ovarian it was 70.8%; in the assay with OVCAR-4 ovarian, 69.3%; with SK-OV-3 ovarian it was 78.1%. Moreover, the growth is 63.4% in the assay on IGROV1 ovarian; 89.4% with OVCAR-3 ovarian; 65.3% with HS 578T breast; 68.7% in the assay on NCI/ADR-RES ovarian; 47.1% with T-47D breast; 66.1% in the assay with BT-549 breast. Moreover, the growth was 86.8% in the assay on MDA-MB-435 melanoma; 87.1% in the assay with SW-620 colon; 74.1% in the assay with MCF7 breast; 57.5% in the assay on HCT-116 colon; 77.7% in the assay on KM12 colon.

On to `COc1ccc(Nc2ncc(I)c(NCCCNC(=O)C3CCC3)n2)cc1`, for which the growth is 0.641% (active) with SR leukemia; 11.4% in the assay on RPMI-8226 leukemia; 19.3% with OVCAR-8 ovarian; 3.96% (active) with OVCAR-5 ovarian; 42.2% in the assay with OVCAR-4 ovarian; -3.33% (active) in the assay on SK-OV-3 ovarian. Further, the growth in the assay with IGROV1 ovarian is -20.8% (active); in the assay with OVCAR-3 ovarian, -40.4% (active); with HS 578T breast it was 17.1%; in the assay on NCI/ADR-RES ovarian it was 22.2%; with T-47D breast it was 43%; in the assay with BT-549 breast, -73.8% (active). Also, the growth was 49.4% in the assay with MDA-MB-435 melanoma; 12.9% with SW-620 colon; 3.83% (active) in the assay on MCF7 breast; -30.3% (active) with HCT-116 colon; 25.4% in the assay with HCC-2998 colon; 5.46% (active) with KM12 colon.
